Consider 51 compounds from PubChem BioAssay AID1117279 (The Scripps Research Institute Molecular Screening Center, 2014).

Screen size: about 1,100 compounds; about 40 (4%) were called active. These entries were drawn from the full list. A number with no mark means an inactive call.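 How the source made its calls: active means average inhibition above the solvent-only control wells' mean plus 3 SD (cut at about 15% in these data); inactive means the rest.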

The nature of the test: TTR promoter reporter inhibitors in hepatoma cells, counter-screen for TTR transcription activator project, cell-based, luminescence, HuH7 hepatoma (AID 1117279).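 Further: 0% = cells with DMSO only and 100% = cells with inhibitor control FD; inhibitors lower well luminescence so higher value means more inhibition.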 As to conditions: HuH7 TTR promoter-Gaussia luciferase reporter, at 16.7 µM, hits give high values. In general terms: A counterscreen serves to expose hits that act by an unwanted route or on another target.
A word on the inhibition: it is the relative decrease from the control value, in per cent. Regarding `O=S(=O)(NCc1ccccc1Br)c1ccccc1Br`, the inhibition was 6.86%.

Consider `Cc1cc(C)c2nc3nc(C)cc(C)c3c(N)c2c1`, for which the inhibition is -40.1%.

As to `Cc1nc(-c2ccc(Cl)cc2)sc1C(=O)NN`, the inhibition was -6.37%.

As for `O=C(CS(=O)(=O)c1ccccc1)Nc1ccc(S(=O)(=O)Nc2ccccn2)cc1`, the inhibition was -15.3%.

With `O=C(NNC1=NCCC1)c1cccc(S(=O)(=O)N2CCCCC2)c1`, the inhibition was -4.93%.

In the case of `COc1cc(C(C)=O)ccc1OC(C)C(=O)Nc1ccc(S(=O)(=O)N2CCCC2)cc1` (stereo unspecified), the inhibition was -21.8%.

As to `Cc1cc(C)c(C#N)c(N2CCC(C(N)=O)CC2)n1`, the inhibition was -15.2%.

As to `C(=N\n1cnnc1)/c1cccnc1`, the inhibition was -6.37%.

`CCCCN(C)CCNC(=O)C1CCCN(S(=O)(=O)c2cccc3nsnc23)C1` (stereo unspecified): the inhibition was -18%.

As for `CCOC(=O)c1cc(-c2ccc(Cl)s2)nc2c1c(C)nn2C`, the inhibition is -14.6%.

Consider `CC(C)(C)C1CCC(OC(=O)CCC(=O)Nc2ccccc2)CC1` (stereo unspecified), for which the inhibition is -7.82%.

In the case of `O=C1c2cccc(OCC(=O)N3N=C(c4cccs4)CC3c3ccc(F)cc3)c2CCN1Cc1ccccc1` (stereo unspecified), the inhibition is 9.54%.

On to `C[C@H](NC(=O)C1CCN(S(=O)(=O)c2ccccc2)CC1)C(=O)NCc1ccccc1`, for which the inhibition was -13.1%.

For the compound `O=C(NC(=O)c1ccccc1N1CCCCC1)Nc1ccc(Br)cc1`, the inhibition was -2.62%.

Regarding `Cc1ccccc1/[N+]([O-])=C/c1ccncc1`, the inhibition is -5.47%.

For the compound `CCOc1ccccc1NC(=O)COc1ccc(S(=O)(=O)N2CCCC2)cc1`, the inhibition was -35.5%.

Take `CSCCC(NC(N)=O)C(=O)N(C)CC(=O)Nc1ccc(C)cc1` (stereo unspecified): the inhibition is -0.9%.

For the compound `Cc1c(NS(=O)(=O)c2ccc(NC3CCCC3)c([N+](=O)[O-])c2)c(=O)n(-c2ccccc2)n1C`, the inhibition was 17.4% (active).

In the case of `N#Cc1cccc(CN2CCC(=O)N(CCO)CC2)c1`, the inhibition was -7.6%.

As for `CC(C)NC(=O)c1ccc(Sc2ccccc2)c([N+](=O)[O-])c1`, the inhibition is -1.16%.

In the case of `Nc1nc(SCC(=O)Nc2ccc(Cl)c([N+](=O)[O-])c2)n[nH]1`, the inhibition was -10%.

Turning to `Cc1cccc(N2C(=O)CC(SC(N)=Nc3ccccc3)C2=O)c1` (stereo unspecified), the inhibition is -9.09%.

Consider `CCOC(=O)c1c(-c2ccccc2)oc2ccc(OCC(N)=O)cc12`, for which the inhibition was -17.5%.

Turning to `O=C(Nc1ccccc1C(=O)N1CCCCCC1)c1ccccc1Cl`, the inhibition is -17.5%.

Take `O=S(=O)(NCCCN1CCOCC1)c1ccc(F)c(Cl)c1`: the inhibition is -2.54%.

As to `C/C(CC(=O)Nc1ccc(N(C)C)cc1)=N\NC(=O)c1ccccc1F`, the inhibition was -16.7%.

For the compound `O=C(NNC(=O)c1cc(S(=O)(=O)N2CCCCC2)ccc1Cl)c1ccccc1O`, the inhibition was -22.3%.

As to `O=C(NCCCNC(=O)c1ccccc1Cl)c1cnccn1`, the inhibition was -8.25%.

Take `CCCCOCCCNC(=O)C[C@H]1C[C@@]2(C(=O)OC)C(=C[C@H](C(C)(C)C)O[C@@H]2C)N(CCc2ccc(OC)c(OC)c2)C1=O`: the inhibition was -3.28%.

For `O=C(O)Cn1c(Cc2ccccc2)nc2ccccc21`, the inhibition is -10%.

For `COC(=O)c1cnn2c(C(F)(F)F)cc(-c3ccco3)nc12`, the inhibition is 2.2%.

Turning to `O=C(Nc1cccc(O)c1)c1ccc(C(=O)c2ccccc2)o1`, the inhibition is -11.2%.

Regarding `O=C(CCC(=O)c1cccs1)NCc1ccccc1`, the inhibition is -6.29%.

Take `COc1ccccc1N1CCN(Cc2cc(OC)c3c(c2)OCO3)CC1`: the inhibition is -8.45%.

On to `Cc1ccc(CN2CCCOCCS2(=O)=O)cc1`, for which the inhibition was -6.05%.

For `Brc1ccc(/C=N/N2CCN(C3c4ccccc4-c4ccccc43)CC2)s1`, the inhibition was -10.1%.

Take `Cn1cc(CN2CCCC(CO)C2)c(-c2ccc(Oc3ccccc3)cc2)n1` (stereo unspecified): the inhibition was -9.5%.

Consider `CCOc1ccc(N=C2NC(=O)S/C2=C\c2ccc(O)cc2)cc1`, for which the inhibition is 24.4% (active).

As for `N=c1ccn(CC(=O)NC(N)=O)c2ccccc12`, the inhibition is -11.8%.

For the compound `COc1cc(N2C(=O)CC3(CCCC3)CC2=O)cc(OC)c1OC`, the inhibition was -8.06%.

Take `COc1ccc(C2c3ccc(O)cc3Oc3ncn(CCCO)c(=N)c32)cc1OC` (stereo unspecified): the inhibition is -4.61%.

As to `CCCCCc1ccc(-c2cn(Cc3ccc4ccccc4c3)nn2)cc1`, the inhibition is -10.2%.

As for `Cc1c(C#N)c(NC(=O)c2ccccc2)n(Cc2ccccc2)c1C`, the inhibition was -8.18%.

Take `CCCCc1cc(=O)oc2cc(C)cc(OCc3nn[nH]n3)c12`: the inhibition is -25.9%.

`COc1ccc(-c2oc3ncn(Cc4ccco4)c(=N)c3c2-c2ccc(OC)cc2)cc1`: the inhibition is 1.5%.

Take `O=C(O)C1OC(C(=O)O)C2C1C(F)(F)C2(F)F` (stereo unspecified): the inhibition was -13.2%.

In the case of `COc1ccc(S(=O)(=O)NCC(=O)NCc2cc(=O)n(C)c(=O)n2C)cc1F`, the inhibition was -4.59%.

As to `C=C1C(C(C)C)N(C)C2=NC(c3ccccc3)CC(=O)N12` (stereo unspecified), the inhibition was -4.18%.

For `COc1cccc(-c2cnc(C(O)c3ccccc3OC)[nH]2)c1` (stereo unspecified), the inhibition is -13.2%.

As for `Cc1cccc(C)c1NC(=O)CN1C(=O)C(C)Oc2ccccc21` (stereo unspecified), the inhibition is 1.63%.

Consider `CCOc1ccc(NC(=O)COc2ccc(S(=O)(=O)N3CCCC3)cc2)cc1`, for which the inhibition is -11.3%.
